According to PubChem BioAssay (NCATS):
“And” between values parts separate entries of the source, which are not always exact repeats. Equal values may be shown once. Inconclusive results are not listed. The source made the active and inactive calls. Unless noted, the call rests on the fitted dose curve.

Assays:
[1] = Cell Viability - BJ (AID 421); settings: BJ fibroblast viability, qHTS;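 further: potency means the concentration at half of the fitted maximal effect; cells exposed to compound for 40 hours at 37 °C before readout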
Summary of the method: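 Cytotoxicity in human BJ foreskin fibroblasts is scored as loss of cellular ATP after a 40-hour exposure, measured by luciferase luminescence. Controls are DMSO and 100 uM tamoxifen.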

[2] = Cell Viability - SH-SY5Y (AID 544; active means well fitted curve in the direction sought with a large enough effect; an effect the other way counts as inactive or inconclusive;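 further: cells exposed to compound for 40 hours; nearly all actives have a fitted effect of over 55% in size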); settings: SH-SY5Y neuroblastoma cell viability; viability change, negative = cytotoxic: at 92.2 µM (top of the series)
Summary of the method: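 Cytotoxicity measured via ATP-dependent luciferase luminescence (CellTiter-Glo) following 40 h, 37 °C exposure of 1500 SH-SY5Y cells per well. Concentration-response data were fitted with the standard Hill equation to give AC50.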

[3] = Cellular Toxicity (caspase-3) Jurkat (AID 655; active means well fitted curve in the direction sought with a large enough effect; an effect the other way counts as inactive or inconclusive;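 further: cells exposed to compound for 16 h at 37 °C before reading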); settings: Jurkat caspase-3 activation, luminescence; caspase-3 activation: at 92.2 µM (top of the series), DMSO = 0%, tamoxifen = 100%
Summary of the method: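 5000 Jurkat cells/well; compound 16 hr, 37 °C; Caspase-Glo 3/7 added, 20 min RT; luminescence read. Norm: DMSO = 0%, tamoxifen 100 uM = 100%. AC50, Hill model.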

[4] = target: Estrogen receptor (Homo sapiens) (UniProt P03372); assay: qHTS assay for small molecule antagonists of estrogen receptor alpha signaling (AID 588513; active means well fitted curve in the direction sought with a large enough effect in the signal ratio, with a control signal flat, not every such curve was filed as active; the % refers to the signal ratio; further: on the % scale 0 is the no-effect control and ±100 the full control effect); settings: ER-alpha-UAS-bla HEK293, beta-lactamase ratio, antagonist mode; series mostly up to 76.9 µM
Summary of the method: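 Fluorescence from CCF4 substrate after 2 h at room temperature gave reporter activity; cells had been exposed to compound and 0.5nM 17-beta-estradiol for 18 h at 37 C. Hill-equation fitting yielded IC50 and maximal response.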

[5] = target: Estrogen receptor (Homo sapiens) (UniProt P03372); assay: qHTS assay for small molecule agonists of estrogen receptor alpha signaling (AID 588514); settings: ER-alpha-UAS-bla HEK293, beta-lactamase ratio, 18 h; series mostly up to 76.8 µM;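 further: 0% = vehicle only and 100% = reference agonist; nearly all actives have a fitted effect of over 70% in size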
Summary of the method: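 EC50 and efficacy came from Hill fits of beta-lactamase reporter signal (CCF4 dye, 2 h at room temperature) scaled between DMSO and 20 nM 17-beta-estradiol. Agonist mode: HEK293 ER-alpha-UAS-bla cells in charcoal/dextran-stripped serum medium, 18 h compound exposure at 37 C.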

[6] = target: Glucocorticoid receptor (Homo sapiens) (UniProt P04150); assay: qHTS assay for small molecule agonists of glucocorticoid receptor signaling (AID 588532; active means well fitted curve in the direction sought with a large enough effect in the signal ratio, with a control signal flat; the % refers to the signal ratio;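 further: 100% = dexamethasone at 0.1 µM and 0% = DMSO only wells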); settings: HeLa MMTV-bla, beta-lactamase ratio, agonist, 18 h; stronger effect = higher value; percent of dexamethasone control, DMSO zero
Summary of the method: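 Stimulation of a glucocorticoid response element-driven beta-lactamase gene was measured in HeLa cells. Responses were scaled between DMSO basal and 0.1 uM dexamethasone, then fitted for half-maximal stimulation.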

[7] = target: Glucocorticoid receptor (Homo sapiens) (UniProt P04150); assay: qHTS assay for small molecule antagonists of glucocorticoid receptor signaling (AID 588533; active means well fitted inhibition curve with a large enough effect in the signal ratio, with a control signal flat, not every such curve was filed as active; the % refers to the signal ratio;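 further: cells stimulated with 2 nM dexamethasone as agonist; on the % scale 0 is the no-effect control and ±100 the full control effect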); settings: HeLa MMTV-bla, GRE beta-lactamase ratio, antagonist mode, 18 h; series mostly up to 76.8 µM
Summary of the method: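 Antagonist-mode qHTS: compound titrations added to GRE-bla HeLa cells, then dexamethasone 2 nM final; 18 h, 37 C. CCF4 FRET fluorescence normalized to dexamethasone and DMSO; IC50 from Hill fit.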

[8] = target: Peroxisome proliferator-activated receptor delta (Homo sapiens) (UniProt Q03181); assay: qHTS assay for small molecule agonists of peroxisome proliferator-activated receptor delta signaling (AID 588534); settings: HEK293T PPARdelta-UAS-bla, beta-lactamase ratio, 18 h; series mostly up to 76.7 µM;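 further: 0% = DMSO basal wells and 100% = positive control agonist at 10 µM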
Summary of the method: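 Agonist-mode beta-lactamase reporter readout (CCF4 dye, 2 h at RT) after 18 h at 37 °C exposure to a titration; Hill-equation fitting gave EC50 and maximal response.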

[9] = qHTS assay for small molecule antagonists of peroxisome proliferator-activated receptor delta signaling (AID 588535; active means well fitted inhibition curve with a large enough effect in the signal ratio, with a control signal flat, not every such curve was filed as active; the % refers to the signal ratio;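 on max response: cells co-treated with a PPAR-delta agonist as stimulator during compound exposure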); settings: HEK293T PPARd-UAS-bla, beta-lactamase FRET ratio, 18 h; 460 nm channel
Summary of the method: (§1)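 Inhibition of PPAR-delta response element-driven beta-lactamase expression is measured in HEK293T cells exposed to a compound titration series for 18 hrs at 37 C. Half-maximal inhibition comes from Hill equation fitting.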

[10] = target: Peroxisome proliferator-activated receptor delta (Homo sapiens) (UniProt Q03181); assay: as above; settings: HEK293T PPARd-UAS-bla, beta-lactamase FRET ratio, 18 h; series mostly up to 76.7 µM
Summary of the method: as §1

[11] = qHTS assay for small molecule agonists of the antioxidant response element (ARE) signaling pathway (AID 651741; active means well fitted activation curve with a large enough effect in the signal ratio; the % refers to the signal ratio; further: potency means the concentration at half of the fitted maximal effect; on activation: % of control where 0% means no effect); settings: HepG2 ARE-bla reporter, beta-lactamase FRET ratio, 16 h; series mostly up to 96 µM
Summary of the method: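 Reporter: beta-lactamase under ARE, stably in HepG2. Exposure: 16 h, 37 C, compounds delivered in DMSO by pin tool after 5 h cell preincubation. Readout: FRET substrate fluorescence after 2 h at RT.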

[12] = qHTS assay for small molecule activators of the nuclear factor-kappa B (NF-kB) signaling pathway (AID 651749; active means well fitted activation curve with a large enough effect in the signal ratio; the % refers to the signal ratio; further: % of control where 0% means no effect); settings: NF-kB-bla ME-180 cells, beta-lactamase FRET ratio, 16 h; stronger effect = higher value
Summary of the method: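 Human ME-180 cervical cells with an NF-kB-bla construct; compounds added via 23 nL pin transfer, DMSO as vehicle; incubation 16 hr. Reporter activity measured by FRET disruption.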

[13] = qHTS assay for small molecule disruptors of the mitochondrial membrane potential - 1 hr assay (AID 651754); settings: series mostly up to 92.2 µM; further: nearly all actives have a fitted effect of over 35% in size; further: potency means the concentration at half of the fitted maximal effect
Summary of the method: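 Mitochondrial potential in living HepG2 cells after 1 hr compound treatment at 37C was read with Mito-MPS dye added for a further 30 min. Red aggregate and green monomer fluorescence were measured; loss of potential leaves dye as cytoplasmic monomers.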

[14] = qHTS assay for small molecule disruptors of the mitochondrial membrane potential - 5 hr assay (AID 651755); settings: JC-1-type ratio dye; series mostly up to 92.2 µM; further: nearly all actives have a fitted effect of over 40% in size; further: potency means the concentration at half of the fitted maximal effect
Summary of the method: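 Seed HepG2 overnight, add compound, incubate 5 hr at 37C and 5% CO2, stain 30 min with Mito-MPS, then measure monomer (490/535 nm) and aggregate (540/590 nm) fluorescence.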

[15] = Cell Viability - NIH 3T3 (AID 541; active means well fitted curve in the direction sought with a large enough effect; an effect the other way counts as inactive or inconclusive;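 further: cells exposed to compound for 40 hours; plate controls were DMSO alone for no effect and tamoxifen positive control for full effect; nearly all actives have a fitted effect of over 25% in size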); settings: NIH 3T3 cell viability, qHTS; activity change, negative = cytotoxicity: at 92.2 µM (top of the series)
Summary of the method: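 Intracellular ATP (CellTiter-Glo luminescence, 20 min at room temperature) measured after 40 hr compound exposure at 37 °C of 1000 NIH 3T3 mouse fibroblasts/well in complete medium; AC50 derived by Hill-equation modelling of qHTS concentration-response curves.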

[16] = target: Peroxisome proliferator-activated receptor gamma (Homo sapiens) (UniProt P37231); assay: qHTS assay for small molecule antagonists of peroxisome proliferator-activated receptor gamma signaling (AID 588537; active means well fitted inhibition curve with a large enough effect in the signal ratio, with a control signal flat, not every such curve was filed as active; the % refers to the signal ratio;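 further: reporter cells co-stimulated with 50 nM rosiglitazone agonist during compound treatment; % of control where 0% means no effect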); settings: HEK293 PPARg-UAS-bla, beta-lactamase ratio, antagonist mode; series mostly up to 76.8 µM
Summary of the method: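 Compounds are tested as concentration series for inhibition of rosiglitazone-driven (50 nM) reporter expression in GeneBLAzer PPAR-gamma-UAS-bla HEK293 cells. After 16 h at 37 C, CCF4 substrate is added for 2 h at room temperature and blue/green fluorescence is measured.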

[17] = target: Retinoic acid receptor RXR-alpha (Homo sapiens) (UniProt P19793); assay: qHTS assay for small molecule agonists of retinoid X receptor alpha signaling (AID 588544); settings: HEK293T RXRa-UAS-bla, beta-lactamase reporter, 18 h; series mostly up to 76.7 µM;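 further: 0% = DMSO basal wells and 100% = reference agonist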
[18] = qHTS assay for small molecule activators of the p53 signaling pathway (AID 651743; active means well fitted activation curve with a large enough effect in the signal ratio, not every such curve was filed as active; the % refers to the signal ratio; further: % of control where 0% means no effect); settings: HCT-116 p53RE-bla, beta-lactamase FRET ratio, 16 h; activation: stronger effect = higher value
Summary of the method: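 Agonist-mode quantitative HTS in HCT-116 cells carrying a p53-response-element beta-lactamase reporter; 16 h compound treatment at 37 C, then FRET substrate loading for 2 h at room temperature and fluorescence read.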

[19] = Cell Viability - LYMP2-005 (AID 967; active means well fitted curve in the direction sought with a large enough effect; an effect the other way counts as inactive or inconclusive;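 further: cells exposed to compound for 24 h at 37 °C; plate controls were DMSO only for no effect and 92 µM tetraoctylammonium bromide control for full effect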); settings: LYMP2-005 lymphoblastoid cell viability; series mostly up to 92.2 µM
Summary of the method: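 Acute cytotoxicity is scored as a concentration-dependent drop in intracellular ATP in human lymphoblastoid LYMP2-005 cells after 24 h compound treatment. ATP is quantified by luciferase luminescence, and AC50 is derived by Hill-equation modelling.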

[20] = target: Bile acid receptor (Homo sapiens) (UniProt Q96RI1); assay: qHTS assay for small molecule antagonists of farnesoid X receptor signaling (AID 588526); settings: HEK293T FXR-UAS-bla, beta-lactamase ratio, antagonist mode; series mostly up to 76.7 µM; further: on the % scale 0 is the no-effect control and ±100 the full control effect
Summary of the method: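 Concentration-response titrations were fitted to the Hill equation for half-maximal inhibition and maximal response, with data normalised to 50 uM chenodeoxycholic acid and DMSO control wells. Cells: FXR-UAS-bla HEK293T, dialyzed FBS.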

Sequence of Peroxisome proliferator-activated receptor gamma (Homo sapiens) (P37231 whole entry, looked up): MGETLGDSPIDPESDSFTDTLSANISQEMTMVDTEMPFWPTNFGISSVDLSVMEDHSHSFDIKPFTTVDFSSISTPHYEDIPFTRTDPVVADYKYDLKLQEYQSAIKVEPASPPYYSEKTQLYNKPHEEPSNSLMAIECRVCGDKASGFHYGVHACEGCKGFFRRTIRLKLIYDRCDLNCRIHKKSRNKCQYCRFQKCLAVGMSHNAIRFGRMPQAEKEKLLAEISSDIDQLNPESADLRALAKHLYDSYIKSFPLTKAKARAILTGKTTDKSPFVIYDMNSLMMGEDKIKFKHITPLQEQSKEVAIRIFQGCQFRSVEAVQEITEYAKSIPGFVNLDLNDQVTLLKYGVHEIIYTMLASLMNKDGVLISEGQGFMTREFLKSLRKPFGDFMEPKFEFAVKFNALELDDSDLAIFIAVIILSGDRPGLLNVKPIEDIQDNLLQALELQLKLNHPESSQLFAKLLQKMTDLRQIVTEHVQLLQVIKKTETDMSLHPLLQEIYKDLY
Sequence of Retinoic acid receptor RXR-alpha (Homo sapiens) (P19793 whole entry, looked up): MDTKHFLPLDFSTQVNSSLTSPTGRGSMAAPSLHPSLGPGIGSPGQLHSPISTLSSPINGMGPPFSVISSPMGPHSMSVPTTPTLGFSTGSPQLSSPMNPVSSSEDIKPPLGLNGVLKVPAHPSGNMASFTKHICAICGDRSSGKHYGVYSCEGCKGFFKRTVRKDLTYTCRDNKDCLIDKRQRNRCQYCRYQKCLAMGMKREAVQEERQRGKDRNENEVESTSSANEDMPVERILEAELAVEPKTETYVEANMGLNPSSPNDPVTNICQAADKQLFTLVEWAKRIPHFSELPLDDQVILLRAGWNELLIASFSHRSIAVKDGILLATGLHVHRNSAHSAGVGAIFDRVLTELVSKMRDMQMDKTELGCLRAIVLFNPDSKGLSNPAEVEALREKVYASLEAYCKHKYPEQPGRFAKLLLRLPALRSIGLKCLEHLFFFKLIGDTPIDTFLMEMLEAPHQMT
Sequence of Peroxisome proliferator-activated receptor delta (Homo sapiens) (Q03181 whole entry, looked up): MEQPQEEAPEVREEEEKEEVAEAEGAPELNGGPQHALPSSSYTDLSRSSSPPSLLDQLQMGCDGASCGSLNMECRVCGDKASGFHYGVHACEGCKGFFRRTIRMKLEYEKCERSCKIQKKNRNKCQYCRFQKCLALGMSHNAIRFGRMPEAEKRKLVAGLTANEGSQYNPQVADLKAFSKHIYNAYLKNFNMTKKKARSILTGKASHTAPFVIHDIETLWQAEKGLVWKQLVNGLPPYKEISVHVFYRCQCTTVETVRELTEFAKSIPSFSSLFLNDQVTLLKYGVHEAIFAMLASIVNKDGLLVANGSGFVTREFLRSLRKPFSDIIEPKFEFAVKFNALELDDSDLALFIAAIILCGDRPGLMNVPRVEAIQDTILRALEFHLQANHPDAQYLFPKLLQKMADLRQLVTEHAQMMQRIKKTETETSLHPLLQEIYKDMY
Sequence of Glucocorticoid receptor (Homo sapiens) (P04150 whole entry, looked up): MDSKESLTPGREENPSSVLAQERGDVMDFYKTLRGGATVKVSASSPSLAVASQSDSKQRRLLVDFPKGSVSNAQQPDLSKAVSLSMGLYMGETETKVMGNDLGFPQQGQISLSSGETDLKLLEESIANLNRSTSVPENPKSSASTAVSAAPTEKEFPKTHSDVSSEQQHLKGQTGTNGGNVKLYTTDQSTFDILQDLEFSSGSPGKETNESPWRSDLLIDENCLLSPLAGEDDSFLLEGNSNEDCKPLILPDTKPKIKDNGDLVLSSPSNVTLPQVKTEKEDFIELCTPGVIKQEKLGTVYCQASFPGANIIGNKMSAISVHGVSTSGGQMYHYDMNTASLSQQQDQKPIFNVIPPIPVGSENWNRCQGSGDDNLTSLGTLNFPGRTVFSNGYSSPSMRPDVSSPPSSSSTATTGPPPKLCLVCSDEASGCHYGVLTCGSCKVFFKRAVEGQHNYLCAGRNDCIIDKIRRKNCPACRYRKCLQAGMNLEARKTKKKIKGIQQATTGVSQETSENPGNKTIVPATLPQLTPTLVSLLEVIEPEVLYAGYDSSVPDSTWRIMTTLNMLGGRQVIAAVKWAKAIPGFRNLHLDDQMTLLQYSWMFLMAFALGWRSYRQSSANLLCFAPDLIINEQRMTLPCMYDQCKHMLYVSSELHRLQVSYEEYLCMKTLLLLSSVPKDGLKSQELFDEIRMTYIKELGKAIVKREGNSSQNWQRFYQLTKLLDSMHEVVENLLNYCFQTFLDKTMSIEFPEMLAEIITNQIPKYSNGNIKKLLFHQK
Sequence of Estrogen receptor (Homo sapiens) (P03372 whole entry, looked up): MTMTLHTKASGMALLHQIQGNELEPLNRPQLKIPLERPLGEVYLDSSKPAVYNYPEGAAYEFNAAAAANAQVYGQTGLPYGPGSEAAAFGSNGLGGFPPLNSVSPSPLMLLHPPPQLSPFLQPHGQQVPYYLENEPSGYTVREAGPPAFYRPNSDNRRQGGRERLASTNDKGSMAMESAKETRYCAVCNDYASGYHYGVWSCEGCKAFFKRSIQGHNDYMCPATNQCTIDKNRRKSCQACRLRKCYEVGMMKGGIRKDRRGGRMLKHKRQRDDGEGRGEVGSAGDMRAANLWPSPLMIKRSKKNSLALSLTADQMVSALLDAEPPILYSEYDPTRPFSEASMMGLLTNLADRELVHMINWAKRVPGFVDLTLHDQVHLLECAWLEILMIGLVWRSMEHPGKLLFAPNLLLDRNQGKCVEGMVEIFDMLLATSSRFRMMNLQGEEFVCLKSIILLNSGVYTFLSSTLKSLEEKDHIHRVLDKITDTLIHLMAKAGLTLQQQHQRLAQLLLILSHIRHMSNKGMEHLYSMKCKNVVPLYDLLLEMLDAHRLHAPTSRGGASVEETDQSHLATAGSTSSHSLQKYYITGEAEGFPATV
Sequence of Bile acid receptor (Homo sapiens) (Q96RI1 whole entry, looked up): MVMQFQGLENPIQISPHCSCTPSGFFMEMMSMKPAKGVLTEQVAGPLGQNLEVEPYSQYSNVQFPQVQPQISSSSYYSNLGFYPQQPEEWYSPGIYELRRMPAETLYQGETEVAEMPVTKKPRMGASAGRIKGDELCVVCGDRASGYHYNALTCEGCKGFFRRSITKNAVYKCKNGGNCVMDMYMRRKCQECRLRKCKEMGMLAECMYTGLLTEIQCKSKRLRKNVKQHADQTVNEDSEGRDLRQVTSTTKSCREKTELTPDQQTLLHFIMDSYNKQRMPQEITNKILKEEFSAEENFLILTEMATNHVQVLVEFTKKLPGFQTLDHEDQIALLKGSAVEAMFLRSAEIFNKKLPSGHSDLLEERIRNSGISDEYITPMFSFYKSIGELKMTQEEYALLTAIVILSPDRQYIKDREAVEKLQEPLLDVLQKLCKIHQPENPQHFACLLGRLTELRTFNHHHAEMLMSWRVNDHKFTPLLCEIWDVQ

Nc1cc(Cl)ccc1O
active: viability change, negative = cytotoxic [2] -87.6% | Potency [11] 10.6 µM | Potency [13] 29.8 µM | Potency [14] 33.5 µM
inactive: Potency [1] > 92 µM | caspase-3 activation [3] 15.3% | Potency [4] | Potency [5] | activation [6] 3.82% | outcome [7] | outcome [8] | outcome [10] | activation [12] -0.288%
-44.8%: max response [9]

Cc1ccc([N+](=O)[O-])cc1
22.5%: max response [9]
inactive: Potency [1] > 92 µM | Potency [15] | Potency [2] | caspase-3 activation [3] -0.655% | Potency [4] | Potency [5] | activation [6] -2.83% | outcome [7] | outcome [8] | outcome [10] | Potency [16] | outcome [17] | activation [18] -4.73% | Potency [13] | Potency [14]

CC(C)[N+](=O)[O-]
7.55%: max response [9]
inactive: Potency [1] > 92 µM | Potency [2] | Potency [19] | outcome [20] | activation [6] -6.88% | outcome [10] | Potency [11] | activation [12] -0.258%

ClCC(Cl)Cl
-51.8%: max response [9]
inactive: Potency [1] > 92 µM | Potency [15] | Potency [2] | caspase-3 activation [3] 0.231% | Potency [19] | outcome [10] | outcome [17] | Potency [11] | activation [18] -0.152% | Potency [13] | Potency [14]

C[N+](=O)[O-]
inactive: Potency [1] > 92 µM | Potency [15] | Potency [2] | caspase-3 activation [3] 0.536% | Potency [19] | Potency [4] | Potency [5] | activation [6] -0.802% | outcome [7] | outcome [8] | outcome [10] | Potency [16] | outcome [17] | activation [12] -0.658% | Potency [14]
3.34%: max response [9]

O=[N+]([O-])c1ccccc1CCl
-16.6%: max response [9]
inactive: Potency [1] > 92 µM | Potency [2] | caspase-3 activation [3] -0.153% | Potency [19] | Potency [4] | Potency [5] | outcome [20] | activation [6] 1.82% | outcome [7] | outcome [8] | outcome [10] | Potency [16] | outcome [17] | activation [18] -1.05% | activation [12] 0.905% | Potency [13]

ClCc1ccccn1
inactive: Potency [1] > 92 µM | caspase-3 activation [3] 1.38% | Potency [4] | Potency [5] | activation [6] 7.32% and 6.72% | outcome [7] | outcome [8] | Potency [16] | Potency [11] | Potency [13] | Potency [14]
3.34%: max response [9]
